Reference: the supplement of paper PMC6555819

These sequences were tested on PPARg:RXRa DBDmut IVT, anti-RXR (DBD mutation: RXRa K156A/R161A, NR concentration 270 nM, RXRa partner concentration 90 nM) (assay: PBM binding z-score (relative to random genomic background probes); higher = stronger binding; sequences stand for … in GC…GCGATTGACAGCGTAGAATGAAGG).
Method in brief: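 Probes were double-stranded and carried 34-nt variable regions with direct-repeat seeds, single-nucleotide variants, half-site ablations and random human genomic background sequences, printed on custom Agilent 4×180K protein-binding microarrays. Arrays were incubated 1 h with ligand-free nuclear receptor dimers in PBS pH 7.4, 2% milk, 0.02% Triton X-100, 1 mM DTT, 0.2 mg/mL BSA and 0.4 mg/ml salmon testes DNA. Antibodies against each partner (one per run) detected binding, and scanned fluorescence was regression-normalized. Binding z-scores use the random background probes as reference.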

Sequence	PBM binding z-score
CGAACTAGGGCATCCAGGACAGTGAATACATTGA	7.07
TCGAATAGGTTAGTCGGGGCATTCAGCCAACATA	2.05
TCTGGGAGGACACGAAAGGTCAGAGCTCGACATC	1.27
CCGAGTAGGTTATGGGGCATACAGGCAACGGTGA	2.66
CAGCCTAGGTCAGGGCCAGTTTAGGAGGAACGTT	1.5
TAGCCTAGGTCAAGGGCCAGTATACCACGCGAAC	1.71
ACTAGTTGGTCAGCTGAGGTCATACACAATTCGG	1.47
CGTCCAAGGTCAAGGTCAGTCAAAGAGACTCGAA	4.13
AGTCAAAGTTCGTCTAGGTAACGTAAGATATGCT	-0.0534
CGTTAAAGTTCAACTAAGGTAACGTAAAGCACGC	0.607
ACTTACGGGTCAACGAGGGTATAGCACGCGTATA	2.86
ATCTCTAAGTAAAGATAGTTCAGTGAATGCAAAT	0.013
GATACAGGGTCAGCTAGAGGCTAGAGTATGGAAA	0.581
CCAGACAGGTGAGAAGGGAACTCAGCCTCGATTA	0.589
CCTGCTAAGTCAATGGTCAGCTAAAGCAGCTCGC	0.121
CTACCAAGGTGAACAAGGTCGCTGATTACTATTC	2.41
CCTGCTAGGTCATGATCAGCTAATCTACAGTATG	4.52
TCTAGCAGGACAGAGGGTCACTCAAGAGGTACGG	0.809
ACTAGCAGGCCAAGTTTGGTTCACTCAAACAAAG	0.651
ATCTCTAGCTAACAAGTTCAGTGAAAGAGAGGAC	-0.615

Sequence	PBM binding z-score
TCTATCAGGCCAGAGGGTCACTCAAGAGGTACGG	1.69
GTACCAAGGTGCATAGGTCGTTGATGAGTAGGCG	-0.499
GCTATTACTTGAAAGGGCAACCGAATGATTCTCG	0.661
TGTCAAAGTTCAGAGGTAACGTAAGTATCCACAC	-0.368
TGGAGTAGGTTAGGGGCATTCAGAATGGCGTCGA	2.77
CCTTACGGGTCACTCCAGTTTATAGCATCGGAGT	2.98
CCGTCTGGGGCAGAAAGGTTACCATACCATCCGG	0.505
CCTAGTTGGTCAGGAGGGCACACACCGGATATGA	0.374
TCTATTCGTTGATTAGGGCAACCGAAACAGCGGA	1.61
GCTGCTAGGTCCGGTTGGTCAGCTAACGGGTACG	-0.426
GGAACGAGGGCAAAGTGGATAGCATCTGTCGACG	3.95
GCTAGCAGGCCATTTGGGTCTCTCAATGACGGGC	0.644
ATCGAAAGTTCGAAGGTGAGTATACCCACCCGAA	0.0334
AGAATGAGGTTATTAAAATCAGGGAATTGCGGTC	3.19
ATCTCTAGGTAACAAGTTCAGTGGAAGAGAGGAC	3.2
GGAACGAGGGCAAAGTTGAAAGCATCTGTCGACG	4.35
TCTTTTAGATCAAAGGTTAAGAAAGCCGAAGCCT	2.09
AGAGCGAGGGCACGCTGAGTTGATAGCAGAGTAG	0.897
ACTCGGAGGACAAAGGTCTGAGCTACGCCAGTGA	-0.243
